TDP1 block: qHTS Assay for Inhibitors of Tyrosyl-DNA Phosphodiesterase (TDP1); Tyrosyl-DNA phosphodiesterase 1 (Homo sapiens), Q9NUW8; recombinant TDP1, AlphaScreen DNA substrate cleavage; Potency, µM (series often up to 130 µM), for inactives: at the top dose activity change, negative = inhibition, usual class: inhibitors; 0.28% of 350,000 active; active = well fitted curve in the direction sought with a large enough effect; inconclusive = small, poorly fitted or top-dose-only effect, or another doubt; inactive = no such curve, though single readings can be large; an effect the other way counts as inactive or inconclusive; note: % is set by controls: 0 for no effect and ±100 for the full control effect; nearly all actives have a fitted effect of over 40% in size
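Recombinant human Tdp1 (E. coli-expressed, 1 nM final) preincubated with compounds 15 min at room temperature, then 5'-biotin/3'-phosphotyrosine-FITC DNA substrate (15 nM final) added for 5 min. AlphaScreen beads (10 ug/ml final) added 10 min; cleavage lowers signal.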
ALOX12 inh: Primary qHTS assay for inhibitors of human arachidonate 12S-lipoxygenase (ALOX12): Round 2 | Polyunsaturated fatty acid lipoxygenase ALOX12 (Homo sapiens), P18054 | purified 12hLO, xylenol orange hydroperoxide absorbance | Potency, µM (highest dose often 108 µM), inactives show at the top dose activity change, negative = inhibition, most hits filed as inhibitors | 1.1% of 580,000 active | AID 1671190, 2021; active = well fitted curve in the direction sought with a large enough effect; inconclusive = small, poorly fitted or top-dose-only effect, or another doubt; inactive = no such curve, though single readings can be large; an effect the other way counts as inactive or inconclusive; note: % is set by controls: 0 for no effect and ±100 for the full control effect
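Purified human 12hLO at 150 nM in 25 mM Hepes, 0.01% Triton X-100, pH 7.0, preincubated 15 min at room temperature with compound. Reaction started with 40 uM arachidonic acid, 30 min at room temperature. Hydroperoxide measured by Fe-xylenol orange, 573/405 nm absorbance ratio.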
Rango release inh: qHTS Assay for Inhibitors of RanGTP induced Rango (Ran-regulated importin-beta cargo) - Importin beta complex dissociation; Potency, µM (top dose mostly 46.1 µM), without a hit: at the top dose activity change, negative = inhibition; Snurportin-1 (Homo sapiens) + GTP-binding nuclear protein Ran (Homo sapiens) + Importin …; 0.071% of 340,000 active; Biochemical FRET Rango-importin beta, RanGTP-induced dissociation; note: % of control where 0% means no effect; nearly all actives have a fitted effect of over 45% in size
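Rango (0.1 uM)–importin beta (0.25 uM) complex; RanGTP-RCC1 trigger; 45 min RT; CFP/YFP FRET read.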
Rango-impB inh: qHTS Assay for Inhibitors of Rango (Ran-regulated importin-beta cargo) - Importin beta complex formation. Importin subunit beta-1 (Homo sapiens), Q14974. Rango CFP/YFP FRET sensor + importin beta, 45 min. Potency, µM (titrated, usually from 92.2 µM), for the others: at the highest dose inhibition of complex formation. 0.031% of 340,000 active. AID 540263, 2011;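 note: 0% = DMSO wells and 100% = buffer wells lacking importin beta; nearly all actives have a fitted effect of over 15% in size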
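FRET biosensor Rango (snurportin 1 IBB between N-terminal EYFP and C-terminal Cerulean), 50 nM in PBS/1 mM DTT/0.02% Tween-20/0.1% BSA, preincubated 5 min RT with compound; 0.125 microM importin beta added, 45 min RT, CFP/YFP FRET ratio read.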
PTAP TSG101 blk: qHTS Assay for Iinhibitors of HIV-1 Budding by Blocking the Interaction of PTAP/TSG101; 340,000 tested, under 10 active; Fluorescence polarization, FITC-PTAP peptide / Tsg101 binding; Potency, µM (titrated, usually from 115 µM), for inactives: at the top dose activity change, negative = inhibition, usual class: inhibitors; active = well fitted inhibition curve with a large enough effect in the main read-out, with a control signal flat, not every such curve was filed as active; inconclusive = small, poorly fitted or top-dose-only effect, or effect the other way, or a change in a side signal; inactive = no such curve, though single readings can be large or run the other way; note: % of control where 0% means no effect
Target sequence (Q99816 whole entry, looked up): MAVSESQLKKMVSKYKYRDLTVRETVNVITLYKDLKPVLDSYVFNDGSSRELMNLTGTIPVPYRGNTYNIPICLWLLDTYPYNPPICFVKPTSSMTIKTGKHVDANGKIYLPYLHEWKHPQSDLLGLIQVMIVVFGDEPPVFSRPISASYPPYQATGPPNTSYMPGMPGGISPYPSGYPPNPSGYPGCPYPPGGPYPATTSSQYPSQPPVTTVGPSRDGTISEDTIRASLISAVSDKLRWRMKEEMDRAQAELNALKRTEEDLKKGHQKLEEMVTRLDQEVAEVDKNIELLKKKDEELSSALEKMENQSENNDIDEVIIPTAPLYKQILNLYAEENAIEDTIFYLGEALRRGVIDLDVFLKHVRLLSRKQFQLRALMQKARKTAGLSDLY
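Compounds were pin-transferred onto Tsg101 binding domain (10 uM final) in HEPES pH 7.5 buffer, then FITC-PTAP peptide was added at 50 nM final. After 20 min at RT, polarization reported peptide displacement across a qHTS concentration series.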
ClpP mod: qHTS Assay for Activators of ClpP; ATP-dependent Clp protease proteolytic subunit (Bacillus subtilis (strain 168)), P80244; purified B. subtilis ClpP, FRET peptide cleavage, 20 min; Potency, µM (titrated, usually from 57.5 µM), for inactives: at the highest dose activity change, negative = active; 1.9% of 340,000 active; active = well fitted falling curve with a large enough effect; inconclusive = small, poorly fitted or top-dose-only effect; inactive = no such curve, though single readings can be large or run the other way; note: the source files actives as falling curves though it sought activators and does not explain the sign; nearly all actives have a fitted effect of over 65% in size
Target sequence (P80244 whole entry, looked up): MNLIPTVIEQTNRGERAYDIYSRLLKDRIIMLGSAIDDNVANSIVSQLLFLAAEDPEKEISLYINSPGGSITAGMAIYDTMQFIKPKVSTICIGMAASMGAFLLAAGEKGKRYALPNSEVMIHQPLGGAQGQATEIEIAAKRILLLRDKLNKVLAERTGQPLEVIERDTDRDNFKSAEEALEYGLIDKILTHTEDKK
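FRET quenching reversal measured ClpP activation: 10 microg/mL B. subtilis ClpP at pH 8 with the FRET-FV decapeptide, read at 430 nm after 320 nm excitation. The 20-min minus 0-min signal was scaled between DMSO/no-enzyme wells and ADEP (5.8 microM final).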
* marks the source's active call; other numbers are inactive results; ! = not confirmed by another sample; [ ] = another dose, or the depositor's remark. Only some compounds are listed: those with a hit (about 2.4% of all), similar ones and a draw of the others. Unless noted, calls come from the whole dose curve. Potency is the fitted concentration of half-maximal effect.

For CCC1(N2CCN(C(=O)Cc3ccc(Cl)cc3)CC2)CCN(S(C)(=O)=O)C1 (configuration not stated) the results were ALOX12 inh 34.4%.
For C=CCN1C(=O)NC(=O)/C(=C\c2ccc(-c3ccccc3[N+](=O)[O-])o2)C1=O the results were TDP1 block -3.1%, ALOX12 inh 35.5µM*, Rango release inh -7.6%, Rango-impB inh 0.2% and PTAP TSG101 blk -1.9%.
Screening CN1Cc2ccccc2-n2ccnc2C12CCN(C(=O)c1ccc(Br)o1)CC2 returned ALOX12 inh 4.4%.
`CCOP(=O)(OCC)C(NC(=O)c1ccccc1)=C(Cl)Cl` gave TDP1 block 1.4%, ALOX12 inh 0.8%, Rango release inh -8.9%, Rango-impB inh 0.1%, PTAP TSG101 blk -4.6% and ClpP mod 1.4%.
Screening COP(=S)(OC)Oc1ccc(S(=O)(=O)N(C)C)cc1 returned TDP1 block 8.5% and ALOX12 inh 11.2µM*!.
For O=C(c1cc2c(s1)-c1ccccc1OC2)N1CCC2(CC1)OCCO2 the results were TDP1 block 3.2%, ALOX12 inh 1.7%, Rango release inh -5.6%, Rango-impB inh 0.4% and ClpP mod 28.2µM*.
COCC1CN(C2CCC2)CC12CCN(Cc1ccncc1)CC2 (configuration not stated) was read as ALOX12 inh 95.5%.
O=C(c1cc2c(s1)CCCC2)N1CCC2(CC1)OCCO2 was read as TDP1 block 4.5%, ALOX12 inh -4.3%, Rango release inh 11.3%, Rango-impB inh 0.3%, PTAP TSG101 blk -8.2% and ClpP mod -0.6%.
CCOC(=O)C1=C(NC(=S)NC(=O)c2ccccc2)c2ccccc2CC12CCCC2 was read as TDP1 block 2.7%, ALOX12 inh 20µM*, Rango release inh 11.7%, Rango-impB inh 2.6% and PTAP TSG101 blk -4.4%.
Screening Cc1ccc(-c2nc(N3CCOCC3)s[n+]2-c2ccccc2)cc1 returned TDP1 block 5.3%, ALOX12 inh 20µM*, Rango release inh 1.7%, Rango-impB inh 0.6%, PTAP TSG101 blk -2.0% and ClpP mod inconclusive.
`Cc1ccc(C)c(CC(=O)N2CCN(Cc3ccccc3)CC(O)C2)c1` (configuration not stated) gave ALOX12 inh -3.6%.
For COc1ccccc1CNCC(=O)Nc1cc(S(=O)(=O)N2CCCCC2)ccc1C the results were TDP1 block 2.9%, ALOX12 inh 3.8%, Rango release inh -12.9%, Rango-impB inh 0.1%, PTAP TSG101 blk 2.0% and ClpP mod 8.91µM*.
O=C1NC(=O)[C@]2(Cc3ccccc3N3CCN(c4ccccc4)CC32)C(=O)N1Cc1ccccc1 (some centres not stated) was read as TDP1 block 6.7%, ALOX12 inh 15.8µM*, Rango release inh -15.4%, Rango-impB inh -4.7%, PTAP TSG101 blk -5.9% and ClpP mod -0.8%.
For ClCCN(CCCl)c1ccc(C=NNc2ncccn2)cc1 the results were ALOX12 inh -21.1%, Rango release inh -1.3%, Rango-impB inh 0.3% and PTAP TSG101 blk -4.7%.
Screening Nc1ccc2c3c(cccc13)CC2 returned TDP1 block 0.0%, ALOX12 inh 0.0%, Rango release inh inconclusive, Rango-impB inh inconclusive, PTAP TSG101 blk -12.7% and ClpP mod 14.1µM*.
Screening Cc1ccc(NC(=O)c2cn(CCC#N)nc2-c2ccc3c(c2)OCCO3)c([N+](=O)[O-])c1 returned TDP1 block 0.6%, ALOX12 inh -16.4%, Rango release inh 28.5%, Rango-impB inh 2.3%, PTAP TSG101 blk -3.7% and ClpP mod 28.2µM*.
Screening CCCCc1cn(C[C@H]2CC3CCN2C[C@@H]3C(=O)NCCOC)nn1 (some centres not stated) returned ALOX12 inh 16.5%[176 µM].
Screening O=C(CC1CCCC1)N1[C@H]2CC[C@@H]1c1cnc(-c3ccccc3)nc1C2 returned ALOX12 inh -2.4%.
Screening CN1CCOC[C@H]2CCN(C(=O)c3ccncc3)C[C@H]21 returned ALOX12 inh -6.4%.
Cc1ccc(S(=O)(=O)N2CCCCC2)cc1NC(=O)CN1CC=C(c2ccccc2)CC1 was read as TDP1 block 5.3%, ALOX12 inh 12.2%, Rango release inh 0.2%, Rango-impB inh inconclusive, PTAP TSG101 blk 4.9% and ClpP mod -9.8%.
`Clc1ccc(CNCCc2ccc3c(c2)OCO3)cc1` gave ALOX12 inh 4.47µM*, Rango release inh 13.9%, Rango-impB inh -1.1% and PTAP TSG101 blk -0.1%.
For O=C(Cc1ccccc1)N1CCN(CCCc2ccccc2)CC1 the results were ALOX12 inh 0.891µM*, Rango release inh 6.8%, Rango-impB inh -0.7%, PTAP TSG101 blk -6.3% and ClpP mod 0.1%.
Screening C=CCc1c(C)nc(C)nc1N/N=C/c1ccc(N(C)C)cc1 returned TDP1 block 5.6%, ALOX12 inh inconclusive, Rango release inh 25.0%, Rango-impB inh inconclusive, PTAP TSG101 blk -1.3% and ClpP mod 20µM*.
For CCN(CC)C(=O)c1ccc(NC(=O)c2cc3cc(F)ccc3[nH]2)cc1 the results were ALOX12 inh 1.9%.
For CCCNC(=O)OC[C@H]1C[C@@H]2CCN1C[C@@H]2c1cc(C(CC)CC)nc(-c2ccncc2)n1 the results were ALOX12 inh 7.7%.
Screening FC(F)(F)c1ccc(CNCCc2ccc3c(c2)OCO3)cc1 returned ALOX12 inh 1.78µM*, Rango release inh 8.1%, Rango-impB inh 0.5%, PTAP TSG101 blk -5.1% and ClpP mod 1.3%.
For COc1cccc(-n2c(/C=C/c3ccc(O)c(O)c3)nc3ccccc3c2=O)c1 the results were TDP1 block -6.2%, ALOX12 inh 31.6µM*, Rango release inh inconclusive, Rango-impB inh inconclusive and PTAP TSG101 blk 1.8%.
Screening CCC(CC)c1cc([C@H]2CN3CC[C@H]2C[C@@H]3COC(=O)Nc2ccc(C(C)(C)C)cc2)nc(-c2ccncc2)n1 returned ALOX12 inh 50.1µM*.

Screens as filed in PubChem.
